This is a sample that favours compounds with a hit; in the whole collection about 6% have one here.
Tau fibril ThT – tau fibrillization inhibition (ThT binding); recombinant tau K18 P301L, heparin-induced fibrillization, ThT fluorescence; actives 2.1% (n = 270,000); Potency, µM (highest dose often 57.4 µM), for the others: top-dose activity, negative = inhibition, most hits filed as inhibitors; P10636; note: nearly all actives have a fitted effect of over 55% in size
Target sequence (P10636 561-689 P618L limits assumed): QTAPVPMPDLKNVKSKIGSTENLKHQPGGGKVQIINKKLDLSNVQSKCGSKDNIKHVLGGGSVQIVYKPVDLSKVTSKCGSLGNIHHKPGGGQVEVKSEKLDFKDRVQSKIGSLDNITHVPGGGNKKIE
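Fibril formation assay: tau K18 P301L at 15 uM with trace Alexa 594 label, heparin inducer 20 uM, pH 7 sodium acetate buffer, 37 C for 6 hr; endpoint ThT signal.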
PLK1 PBD block – PLK1 (human) polo-box domain binding inhibition; actives 2.8% (n = 360,000); Potency, µM, without a hit: max response, negative = inhibition, most hits filed as inhibitors; P53350; AID 720504; Plk1 PBD binding of FITC phosphopeptide, fluorescence polarization; note: series mostly up to about 57 µM; nearly all actives have a fitted effect of over 65% in size
Sfp PPTase inh – Sfp phosphopantetheinyl transferase inhibition | Q9F4F7 | Biochemical Sfp PPTase activity, qHTS | Potency, µM, for the others: largest response in the series, negative = inhibition, most hits filed as inhibitors | actives 3.5% (n = 310,000) | AID 1490;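 note: the enzyme is Sfp with the accession as filed and its product quenches rhodamine fluorescence; 0% = enzyme reaction without inhibitor and -100% = no enzyme wells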
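After 15 min at room temperature with compound, 15 nM Sfp received 5 uM rhodamine-CoA plus 12.5 uM BHQ-2-ybbR (50 mM Hepes pH 7.6, 10 mM MgCl2). Rate came from the fluorescence difference over 30 min, ex 525/em 598 nm.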
Tau fluor cs – counter-screen for tau fibril formation inhibitors. tau K18 P301L (four-repeat tau fragment) Alexa594 fluorescence, heparin fibrillization. Potency, µM (series often up to 57.7 µM), without a hit: at the highest dose activity change, negative = decrease. actives 0.93% (n = 280,000). AID 1463; note: nearly all actives have a fitted effect of over 55% in size
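Human K18 P301L tau (15 uM unlabeled plus 0.24 uM Alexa 594-labeled, final) in 100 mM sodium acetate pH 7 was mixed with compound and 20 uM heparin and incubated 6 hr at 37 C.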
VDR inh – blocks the human vitamin D receptor; actives 0.93% (n = 400,000); VDR-SRC2-3 peptide fluorescence polarization, 2 h; Potency, µM, inactives show max response, negative = inhibition, hits mostly inhibitors; AID 504847
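Reagent solutions, kept cold and dark, are dispensed first; compounds are then pinned in at 23 nl, plates briefly spun, and incubated 2 h at ambient temperature. Inhibition of VDR–SRC2-3 peptide binding is read by fluorescence polarization.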
Tau FP inhib – inhibitors of human tau fibril formation | K18 P301L tau heparin fibrillization, Alexa594 FP, 6 h | Potency, µM (highest dose often 57.7 µM), for inactives: at the highest dose activity, negative = inhibition, most hits filed as inhibitors | actives 0.39% (n = 280,000) | AID 1468; note: nearly all actives have a fitted effect of over 55% in size
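Quantitative HTS format: compounds meet 15 uM recombinant K18 P301L tau and Alexa 594-tau tracer in 100 mM sodium acetate pH 7; 20 uM heparin triggers fibrillization at 37 C over 6 hr; FP gives the signal.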
Numbers without * were called inactive; [ ] = remark or other dose. Calls come from the whole dose curve; as a rule, active = well fitted curve in the direction sought with a large enough effect; inconclusive = small, poorly fitted or top-dose-only effect, or another doubt; inactive = no such curve, though single readings can be large; an effect the other way counts as inactive or inconclusive. Unless noted, % is set by controls: 0 for no effect and ±100 for the full control effect; potency is the fitted concentration of half-maximal effect.

For Cc1ccc(S(=O)(=O)SC/C=C/CSS(=O)(=O)c2ccc(C)cc2)cc1 the results were PLK1 PBD block 2.7µM* and VDR inh 45µM*.
`Clc1ccccc1C=NNc1ccccn1` gave PLK1 PBD block -3% and VDR inh -1%.
For Cc1nn(Cc2ccccc2)c2c1C(c1ccc(Cl)cc1)C(C#N)=C(N)O2 (stereo not drawn) the results were Tau fibril ThT inconclusive, PLK1 PBD block 27µM*, Sfp PPTase inh 2%, Tau fluor cs -30%, VDR inh inconclusive and Tau FP inhib -9%.
Screening O=[N+]([O-])c1ccc(O)c(N=Cc2sc3ccccc3c2O)c1 returned Tau fibril ThT 4.5µM*, PLK1 PBD block 0%, Sfp PPTase inh -9%, Tau fluor cs inconclusive, VDR inh 3% and Tau FP inhib 2%.
Screening O=C(c1cnccn1)N1CCC[C@@]2(CCN(c3ccccn3)C2)C1 returned Sfp PPTase inh 26% and VDR inh 1%.
CCc1ccc(NC(=O)c2cc(C(C)=O)n3ccccc23)cc1 was read as Tau fibril ThT 2%, Tau fluor cs -25%, VDR inh 4% and Tau FP inhib -17%.
CN(C)c1ccc(CNC(=O)c2cccn2-c2nnc(N3CCCCC3)s2)cc1 was read as Tau fibril ThT -6%, Tau fluor cs -5%, VDR inh 0% and Tau FP inhib 11%.
For O=C(O)c1cccc(-n2cccc2/C=C2/NC(=O)N(c3ccc(Cl)cc3)C2=O)c1 the results were Tau fibril ThT -19%, PLK1 PBD block 4.7µM*, Sfp PPTase inh 14µM*, Tau fluor cs -12%, VDR inh 5% and Tau FP inhib -12%.
Cc1nc2c(c(C)c1CCC(=O)Nc1cccc(C(F)(F)F)c1)c(=O)n(C)c(=O)n2C was read as Tau fibril ThT 2%, Tau fluor cs -21%, VDR inh -9% and Tau FP inhib inconclusive.
Screening O=C(c1ccc2c(c1)N(Cc1ccccc1)CCS2)N1CCCCC1 returned Tau fibril ThT inconclusive, PLK1 PBD block -12%, Sfp PPTase inh 40µM*, Tau fluor cs -16%, VDR inh -20% and Tau FP inhib 6%.
O=C(CCS(=O)(=O)c1ccc2c(c1)NC(=O)CS2)NCCc1ccc(Cl)cc1 was read as PLK1 PBD block 17µM*, Sfp PPTase inh 12% and VDR inh inconclusive.
Screening C=CCOC(=O)C(C(C)=O)C(NC(=O)OC)c1cccs1 (stereo not drawn) returned Tau fibril ThT -11%[11.5 µM], Sfp PPTase inh 8%, Tau fluor cs -10%[11.6 µM] and Tau FP inhib -9%[11.6 µM].
For Cc1nn(-c2ccccc2)c(N2CCCC2)c1/C=N/NC(=O)c1cc2ccccc2cc1O the results were Tau fibril ThT 0%, PLK1 PBD block 14%, Sfp PPTase inh 4%, Tau fluor cs -4%, VDR inh -11% and Tau FP inhib 7%.
Screening O=C(N/N=C/c1ccc([N+](=O)[O-])o1)c1cn(-c2ccccc2)nc1-c1ccc(Cl)cc1 returned Tau fibril ThT inconclusive, PLK1 PBD block -17%, Sfp PPTase inh 0%, Tau fluor cs inconclusive, VDR inh -3% and Tau FP inhib 6%.
Screening CC(=O)CSc1nc2ccccc2s1 returned Tau fibril ThT inconclusive, PLK1 PBD block 27µM*, Sfp PPTase inh 8%, Tau fluor cs -5%, VDR inh 10% and Tau FP inhib -1%.
For CCOC(=O)c1cc(S(=O)(=O)Nc2cc(OC)ccc2OC)[nH]n1 the results were Tau fibril ThT -12%, Tau fluor cs -13%, VDR inh 13% and Tau FP inhib -5%.
O=C1C=C(C2OC(CO)C(O)C2O)C(=O)N1 (stereo not drawn) was read as PLK1 PBD block inconclusive and VDR inh 40µM*.
`COc1ccccc1NS(=O)(=O)c1cc(NC(=O)c2ccncc2)ccc1N1CCCC1` gave Tau fibril ThT inconclusive, PLK1 PBD block 17µM*, Sfp PPTase inh 14µM*, Tau fluor cs 22µM*[quencher], VDR inh inconclusive and Tau FP inhib 1%.
For CCN(CCCNC(=O)CCNC(=O)Cn1ccc2ccccc2c1=O)c1ccccc1 the results were Tau fibril ThT -11%, PLK1 PBD block 0%, Sfp PPTase inh 10%, Tau fluor cs -10%, VDR inh 2% and Tau FP inhib 6%.
